# Measured values taken from PubChem BioAssay (NCI).
# This is part of a sample that, as a whole, favours compounds with a hit. Of some 83,000 tested, about 20% had one in any assay.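 96-well plates, one dose, 48 hours. Percent growth reported; active if below 10.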 Unmarked numbers belong to inactive results. Activity calls are given as the source filed them.
# What was measured:
# Assay in all cases: NCI-60 one-dose screen, 48 h (100 = growth as untreated, 0 = no growth, -100 = all killed)
# SK-MEL-2 melanoma = conditions: 10 µM unless noted
# EKVX NSCLC = conditions: 10 µM unless noted
# SN12C renal = conditions: 10 µM unless noted
# UO-31 renal = conditions: 10 µM unless noted
# TK-10 renal = conditions: 10 µM unless noted
# ACHN renal = conditions: 10 µM unless noted
# CAKI-1 renal = conditions: 10 µM
# A498 renal = conditions: 10 µM unless noted
# CCRF-CEM leukemia = conditions: 10 µM unless noted
# MOLT-4 leukemia = conditions: 10 µM unless noted
# SR leukemia = conditions: 10 µM unless noted
# RPMI-8226 leukemia = conditions: 10 µM unless noted
# OVCAR-8 ovarian = conditions: 10 µM unless noted
# OVCAR-5 ovarian = conditions: 10 µM unless noted
# OVCAR-4 ovarian = conditions: 10 µM unless noted
# SK-OV-3 ovarian = conditions: 10 µM unless noted
# IGROV1 ovarian = conditions: 10 µM unless noted
# OVCAR-3 ovarian = conditions: 10 µM unless noted
# HS 578T breast = conditions: 10 µM unless noted
# NCI/ADR-RES ovarian = conditions: 10 µM unless noted
SMILES,growth (SK-MEL-2 melanoma),growth (EKVX NSCLC),growth (SN12C renal),growth (UO-31 renal),growth (TK-10 renal),growth (ACHN renal),growth (CAKI-1 renal),growth (A498 renal),growth (CCRF-CEM leukemia),growth (MOLT-4 leukemia),growth (SR leukemia),growth (RPMI-8226 leukemia),growth (OVCAR-8 ovarian),growth (OVCAR-5 ovarian),growth (OVCAR-4 ovarian),growth (SK-OV-3 ovarian),growth (IGROV1 ovarian),growth (OVCAR-3 ovarian),growth (HS 578T breast),growth (NCI/ADR-RES ovarian)
O=C(CCCCCCN1CC(=O)N2[C@@H](c3ccc(Cl)c(F)c3)c3[nH]c4ccccc4c3C[C@H]2C1=O)NO,104%,87.9%,83.8%,75.3%,107%,92.1%,70.8%,106%,41.2%,45.3%,45.1%,59.1%,66.5%,87.6%,84.3%,81.8%,64.5%,83.6%,98.4%,101%
C#C[C@]1(O)CC[C@H]2[C@@H]3CC=C4c5sc(Nc6ccc(OC)nc6)nc5CC[C@]4(C)[C@H]3CC[C@@]21C,68%,48.7%,70.5%,32.6%,124%,33.4%,23.8%,25.9%,8.55% (active),3.4% (active),7.7% (active),-21.7% (active),27.7%,83.9%,76.1%,44.4%,29.7%,,3.53% (active),59%
O=C(NCCNc1cc(-c2cn(-c3ccccc3)nc2-c2cccc(O)c2)ccn1)Nc1ccc(Cl)c(C(F)(F)F)c1,104%,56.7%,65.6%,42.1%,98.1%,44.2%,46%,72.5%,54.1%,47.1%,65.5%,17.5%,74.1%,59.9%,73.5%,94.6%,69%,,41.6%,49.8%
Cc1cc(O)c2c(c1)C(=O)C(c1c(C)cc3c(c1O)C(=O)C=CC3=O)=CC2=O,123%,100%,74.7%,-14.9% (active),14.2%,-8.41% (active),13.8%,122%,19.3%,41.4%,11.1%,15.2%,82.5%,117%,86.3%,89.2%,108%,23.4%,102%,100%
CC(C)=CCC[C@](C)(O)[C@H]1CC[C@]2(C)[C@@H]1CC[C@@H]1[C@@]3(C)CCC(NC(=O)c4ccccc4C(=O)O)C(C)(C)[C@@H]3CC[C@]12C (some centres undefined),39.8%,101%,92.9%,85.2%,106%,73.5%,66.4%,103%,95.9%,97.5%,86.9%,90.9%,96.3%,94.9%,105%,104%,102%,,89.2%,98.3%
COc1ccc(S(=O)(=O)n2cc(C=O)c3ccccc32)c(OC)c1,96.1%,91.4%,85.2%,52.4%,106%,85.6%,52.5%,92.4%,33.5%,29.2%,16.4%,38.7%,76.1%,96.1%,80.9%,97.4%,86.6%,,78.3%,51%
O=C(NCCCCCCNC(=O)c1c2c(nc3ccccc13)-c1cccnc1SC2)c1c2c(nc3ccccc13)-c1cccnc1SC2,5.25% (active),49.1%,73.8%,38.8%,145%,65.8%,61.5%,76.5%,93.6%,88.1%,89.7%,58.9%,78.2%,57.9%,79.6%,85.7%,43.7%,,83.2%,77.2%
CC(=O)Nc1ccc(C)c(Nc2cc(-c3ccc(-n4cccn4)cc3)[nH]n2)c1,3.79% (active),74.7%,60.9%,60.6%,89.6%,65.8%,47.2%,27.3%,26.1%,47.8%,19.2%,50.3%,80%,93.3%,82.1%,59.3%,47.6%,,42.3%,87.7%
CCCCCCCCNC(=O)c1ccc(Cn2c(CCCC)nc3c(N)nc4ccccc4c32)cc1,95.4%,62.8%,-77.3% (active),11.8%,78.8%,26.6%,-1.97% (active),68%,-1.62% (active),-7.07% (active),8.69% (active),-38% (active),-10.9% (active),75.5%,-54.3% (active),,-37.8% (active),69.5%,87.4%,-62.2% (active)
O=C(NNc1nc2cc(F)c(F)cc2n2cccc12)c1ncccn1,34.5%,17.3%,23.9%,17.7%,48.6%,12.7%,18.2%,17.7%,12.7%,16.6%,18.7%,20.8%,21.9%,49.6%,13.4%,,20.5%,20.8%,49.1%,10.1%
NC(=S)N/N=C(/C=C/c1cn(-c2ccccc2)nc1-c1ccc(Cl)cc1)c1cc2ccccc2oc1=O,82.5%,35%,44.3%,28.5%,89.9%,43.7%,45.9%,69.3%,8.22% (active),23.7%,39.7%,41%,31.3%,67.3%,39.4%,,36%,14.8%,69.2%,25.4%
NC(=O)N1N=C(c2cc3ccccc3oc2=O)CC1c1cn(-c2ccccc2)nc1-c1ccc(Cl)cc1 (centres undefined),71.8%,24.3%,47.4%,17.8%,93.4%,32.5%,32.9%,54.5%,7.27% (active),17.3%,44.2%,48.4%,37.1%,64.9%,34.9%,,28.8%,17.6%,65.1%,29.3%
O=C1c2cc(Br)ccc2-n2c1nc1cc(Br)ccc1c2=O,73.4%,59.5%,76.6%,62.6%,149%,79%,78.7%,125%,71.9%,67.7%,65.8%,75.8%,78.3%,90.8%,64.7%,,59.8%,47.3%,96.1%,84.2%
